Records with an inconclusive call do not appear. Activity calls are given as the source filed them. Calls come from the whole dose curve; as a rule, active = well fitted activation curve with a large enough effect; inconclusive = small, poorly fitted or top-dose-only effect; inactive = no such curve, though single readings can be large or run the other way.
experiment: Confirmation Concentration-Response Assay for Enhancers of SMN2 Splice Variant Expression for Further Probe SAR; conditions: HEK293 SMN2 exon7-luciferase splicing reporter, luminescence, 30-36 h; series mostly up to 46.1 µM; activity, positive = activation: at the top concentration
Excerpt: NIH Chemical Genomics Center [NCGC] NIH Molecular Libraries Probe Production centers Network [MLPCN] MLPCN Grant: R03 MH084179-01 Assay Submitter (PI): Elliot Androphy NCGC Assay Overview: Spinal muscular atrophy (SMA) is caused by insufficient levels of the survival motor neuron protein SMN. The SMN locus on chromosome 5q13 contains two inverted copies of SMN called SMN1 and SMN2 which are 99% identical at the amino acid level. SMN1 is a fully functional protein and SMN2 skips exon 7 90% of the time. Skipping of exon 7 produces non-functional protein product. 10% of the SMN2 protein includes exon 7 and is fully functional. In the SMA disease state, mutations in the SMN1 locus are the cause of the disease state. Because only 10% of SMN2 is of the fully functional form, it is not sufficient to overcome the deficiency produced by the loss of the SMN1 product. A therapy that either increase the amount of SMN2 product made or to increase the inclusion of exon 7 has been proposed for the treatment of SMA. We have designed an assay to identify small molecules that can increase the amount of functional SMN2 product by appending a luciferase reporter gene after the native SMN2 gene, such that inclusion of exon 7 in the expressed product places the luciferase sequence in frame, thus generating functional luciferase enzyme.
NCGC Assay Protocol Summary: This screen utilizes a luciferase reporter gene assay, combining the promoter with the major portion of the native SMN2 cDNA (exons 1 -7, intron 8 , exon 8 fused to luciferase) stably expressed in HEK293 cells. Compounds that increase luciferase signal presumably enhance expression of the functional SMN2 splice variant. Passaging media contained DMEM w/ glutamax (+phenol red) 10% FCS, 1x pen/strep, 200 ug/ml hygro, 1x sodium pyruvate. Assay media contained DMEM w/ glutamax (-phenol red) 10% FCS, 1x pen strep, 1x pyruvate Sequence, Parameter, Value, Description (1) Cells, 5 uL, 2000 cells/well, 1536 TC treated White solid bottom plate (2) Time, 10-12 hours, 37C 5% CO2 (3) Compound, 23 nl, MLSMR Library (4) Control Compound, 23 nL, Sodium butyrate st 4.5mM (final) conc (5) Time, 30-36 hours, 37C 5% CO2 (6) Reagent, 3 ul, One Glo (TM) from Promega (7) Time, 5-15 minutes, Room temp (8) Detector, Viewlux: luminescent read, 60 second integration, high speed 2x binning Keywords: Spinal muscular atrophy, SMA, SMN2, high throughput screening, MLSMR, MLPCN, NIH Roadmap, qHTS and NCGC

SMILES | activity, positive = activation | Potency
O=C(NCCCCc1ccccc1)C1CCN(c2nc(-c3ccc(Br)cc3)cs2)CC1 | 4.35% (inactive) | –
NC(=O)C1CCN(c2nc(-c3ccc(C(F)(F)F)cc3)cs2)CC1 | – | 0.867 µM (active)
NC(=O)C1CCN(c2nc(-c3ccc4c(c3)CCO4)cs2)CC1 | – | 12.2 µM (active)
CC(=O)C1CCN(c2ncc(-c3ccc4c(c3)OCCCO4)s2)CC1 | -9.36% (inactive) | –
CN(C)c1cccc(-c2cnc(N3CCC(C(N)=O)CC3)nc2)c1 | – | 0.547 µM (active)
NC(=O)C1CCN(c2ncc(-c3cccc(F)c3)s2)CC1 | – | 1.94 µM (active)
Brc1ccc(-c2csc(N3CCC(c4nn[nH]n4)CC3)n2)cc1 | – | 17.3 µM (active)
NC(=O)C1CCN(c2nc(-c3ccc(OC(F)(F)F)cc3)cs2)CC1 | – | 3.07 µM (active)
N#Cc1ccccc1-c1csc(N2CCC(C(N)=O)CC2)n1 | 10% (inactive) | –
CC(C)Oc1cccc(-c2cnc(N3CCC(C(N)=O)CC3)s2)c1 | – | 0.0688 µM (active)
COc1ccccc1-c1csc(N2CCC(C(N)=O)CC2)n1 | -17.9% (inactive) | –
CC(C)(C)c1ccc(-c2csc(N3CCC(C(N)=O)CC3)n2)cc1 | – | 2.74 µM (active)
CN(C)c1cccc(-c2ncnc(N3CCC(C(N)=O)CC3)n2)c1 | – | 0.772 µM (active)
NC(=O)C1CCN(c2nc(-c3ccccc3[N+](=O)[O-])cs2)CC1 | – | 15.4 µM (active)
NC(=O)C1CCN(c2nc(-c3ccc(Cl)cc3)cs2)CC1 | – | 1.09 µM (active)
CS(=O)(=O)c1ccc(-c2csc(N3CCC(C(N)=O)CC3)n2)cc1 | -5% (inactive) | –
CC(C)Oc1ccc(-c2csc(N3CCC(C(N)=O)CC3)n2)cc1 | – | 3.87 µM (active)
O=S(=O)(c1ccccc1)N1CCN(c2nc(-c3ccc(Br)cc3)cs2)CC1 | 7.14% (inactive) | –
CS(=O)(=O)N1CCN(c2nc(-c3ccc(Br)cc3)cs2)CC1 | -26.1% (inactive) | –
NC(=O)C1CCN(c2ncc(Br)cn2)CC1 | 4.35% (inactive) | –

SMILES | activity, positive = activation | Potency
Cc1cccc(-c2csc(N3CCC(C(N)=O)CC3)n2)c1 | – | 15.4 µM (active)
NC(=O)C1CCN(c2cc(-c3ccc4c(c3)OCCCO4)ncn2)CC1 | – | 6.14 µM (active)
O=C(NCCCc1ccccc1)C1CCN(c2nc(-c3ccc(Br)cc3)cs2)CC1 | -47.8% (inactive) | –
NC(=O)C1CCN(c2nccc(-c3ccc4c(c3)OCCCO4)n2)CC1 | – | 1.54 µM (active)
NC(=O)C1CCN(c2nc(-c3ccc(Oc4ccccc4)cc3)cs2)CC1 | – | 4.34 µM (active)
CNC(=O)C1CCN(c2nc(-c3ccc(Br)cc3)cs2)CC1 | – | 4.87 µM (active)
CN(C)c1cccc(-c2nccc(N3CCC(C(N)=O)CC3)n2)c1 | – | 12.2 µM (active)
CC(C)Oc1cccc(-c2ccnc(N3CCC(C(N)=O)CC3)n2)c1 | – | 0.154 µM (active)
Cc1ccc(-c2ccnc(N3CCC(C(N)=O)CC3)n2)cc1 | – | 0.308 µM (active)
O=C(NCc1ccccc1)C1CCN(c2nc(-c3ccc(Br)cc3)cs2)CC1 | -4.76% (inactive) | –
NC(=O)C1CCN(c2ncc(Br)s2)CC1 | -13% (inactive) | –
NC(=O)C1CCN(c2ncc(-c3cccc(N4CCOCC4)c3)s2)CC1 | – | 1.94 µM (active)
CSc1ccc(-c2cnc(N3CCC(C(N)=O)CC3)s2)cc1 | – | 0.031 µM (active)
NC(=O)C1CCN(c2nc(-c3ccc([N+](=O)[O-])cc3)cs2)CC1 | – | 5.47 µM (active)
CC(=O)C1CCN(c2ncc(-c3cccc(N(C)C)c3)s2)CC1 | – | 2.74 µM (active)
NC(=O)C1CCN(c2ncc(-c3ccc4c(c3)OCCCO4)s2)CC1 | – | 0.0307 µM (active)
NC(=O)C1CCN(c2nc(-c3ccc(N)cc3)cs2)CC1 | 4.35% (inactive) | –
COc1cccc(-c2csc(N3CCC(C(N)=O)CC3)n2)c1 | – | 1.09 µM (active)
NC(=O)C1CCN(c2nc(-c3cccc4sc5ccccc5c34)cs2)CC1 | – | 13.7 µM (active)
NC(=O)C1CCN(c2nccc(Cl)n2)CC1 | 0% (inactive) | –
